The text below walks through data of ChEMBL document CHEMBL1961873, “Compounds: GSK PKIS; Assays: Nanosyn kinase panel” (2012).

For test [1], the target named is Mast/stem cell growth factor receptor Kit (Homo sapiens) (UniProt P10721). The following applies: at 1 µM.
For test [2], the system named is Mast/stem cell growth factor receptor Kit (Homo sapiens), P10721 [D816V]. To be noted: at 0.1 µM.
The test system is the same in test [3]. To be noted: at 1 µM.
Test [4] concerns Mast/stem cell growth factor receptor Kit (Homo sapiens), P10721 [T670I]. The following applies: at 0.1 µM.
Mast/stem cell growth factor receptor Kit (Homo sapiens), P10721 [T670I], sequence (P10721 whole entry T670I): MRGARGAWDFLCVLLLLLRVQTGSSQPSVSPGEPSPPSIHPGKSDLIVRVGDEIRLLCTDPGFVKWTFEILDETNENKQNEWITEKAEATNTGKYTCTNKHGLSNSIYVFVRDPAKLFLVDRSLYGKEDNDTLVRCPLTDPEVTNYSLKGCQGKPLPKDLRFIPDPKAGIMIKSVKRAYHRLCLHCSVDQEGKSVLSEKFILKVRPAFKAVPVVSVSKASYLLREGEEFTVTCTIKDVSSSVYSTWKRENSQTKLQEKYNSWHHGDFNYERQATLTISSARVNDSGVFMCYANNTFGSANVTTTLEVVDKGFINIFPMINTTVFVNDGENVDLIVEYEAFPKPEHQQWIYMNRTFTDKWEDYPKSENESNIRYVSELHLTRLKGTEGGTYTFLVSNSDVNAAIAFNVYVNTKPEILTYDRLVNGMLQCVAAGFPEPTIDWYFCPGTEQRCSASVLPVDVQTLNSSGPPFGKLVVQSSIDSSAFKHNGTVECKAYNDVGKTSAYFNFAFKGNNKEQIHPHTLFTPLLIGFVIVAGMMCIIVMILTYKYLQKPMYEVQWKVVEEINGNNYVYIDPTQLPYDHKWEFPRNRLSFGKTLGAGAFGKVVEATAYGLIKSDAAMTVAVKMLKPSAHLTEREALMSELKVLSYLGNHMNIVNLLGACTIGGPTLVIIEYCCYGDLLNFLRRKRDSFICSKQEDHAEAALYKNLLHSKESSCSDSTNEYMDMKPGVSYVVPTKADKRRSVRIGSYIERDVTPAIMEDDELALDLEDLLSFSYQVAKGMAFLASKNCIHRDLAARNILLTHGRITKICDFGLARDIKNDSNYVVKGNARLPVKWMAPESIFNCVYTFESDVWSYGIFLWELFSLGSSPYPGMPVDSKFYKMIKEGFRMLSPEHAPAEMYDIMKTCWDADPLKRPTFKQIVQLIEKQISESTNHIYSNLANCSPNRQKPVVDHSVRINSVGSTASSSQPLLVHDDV
The test system is the same in test [5]. To be noted: at 1 µM.
Test [6] has as its system Mast/stem cell growth factor receptor Kit (Homo sapiens), P10721 [V560G]. The following applies: at 0.1 µM.
Test [7] shares this test system. The following applies: at 1 µM.
The target in test [8] is Tyrosine-protein kinase Lck (Homo sapiens) (UniProt P06239). To be noted: at 0.1 µM.
Tyrosine-protein kinase Lck (Homo sapiens), sequence (P06239 2-509 limits assumed): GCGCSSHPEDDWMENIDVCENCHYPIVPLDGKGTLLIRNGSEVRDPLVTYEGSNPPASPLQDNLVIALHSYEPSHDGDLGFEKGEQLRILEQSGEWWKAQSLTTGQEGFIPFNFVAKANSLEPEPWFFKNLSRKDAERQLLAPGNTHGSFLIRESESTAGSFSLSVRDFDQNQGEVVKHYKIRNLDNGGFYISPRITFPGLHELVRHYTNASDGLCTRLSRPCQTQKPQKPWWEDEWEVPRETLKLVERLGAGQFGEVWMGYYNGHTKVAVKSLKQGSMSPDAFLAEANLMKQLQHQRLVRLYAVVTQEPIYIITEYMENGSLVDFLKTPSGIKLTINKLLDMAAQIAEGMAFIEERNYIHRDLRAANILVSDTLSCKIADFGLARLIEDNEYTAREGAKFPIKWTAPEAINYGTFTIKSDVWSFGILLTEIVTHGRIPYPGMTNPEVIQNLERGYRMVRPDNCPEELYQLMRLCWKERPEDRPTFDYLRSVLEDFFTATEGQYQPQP
For test [9] the target is unchanged. The following applies: at 1 µM.
In test [10] the target is Leukocyte tyrosine kinase receptor (Homo sapiens) (UniProt P29376). To be noted: at 0.1 µM.
Leukocyte tyrosine kinase receptor (Homo sapiens), sequence (P29376 whole entry): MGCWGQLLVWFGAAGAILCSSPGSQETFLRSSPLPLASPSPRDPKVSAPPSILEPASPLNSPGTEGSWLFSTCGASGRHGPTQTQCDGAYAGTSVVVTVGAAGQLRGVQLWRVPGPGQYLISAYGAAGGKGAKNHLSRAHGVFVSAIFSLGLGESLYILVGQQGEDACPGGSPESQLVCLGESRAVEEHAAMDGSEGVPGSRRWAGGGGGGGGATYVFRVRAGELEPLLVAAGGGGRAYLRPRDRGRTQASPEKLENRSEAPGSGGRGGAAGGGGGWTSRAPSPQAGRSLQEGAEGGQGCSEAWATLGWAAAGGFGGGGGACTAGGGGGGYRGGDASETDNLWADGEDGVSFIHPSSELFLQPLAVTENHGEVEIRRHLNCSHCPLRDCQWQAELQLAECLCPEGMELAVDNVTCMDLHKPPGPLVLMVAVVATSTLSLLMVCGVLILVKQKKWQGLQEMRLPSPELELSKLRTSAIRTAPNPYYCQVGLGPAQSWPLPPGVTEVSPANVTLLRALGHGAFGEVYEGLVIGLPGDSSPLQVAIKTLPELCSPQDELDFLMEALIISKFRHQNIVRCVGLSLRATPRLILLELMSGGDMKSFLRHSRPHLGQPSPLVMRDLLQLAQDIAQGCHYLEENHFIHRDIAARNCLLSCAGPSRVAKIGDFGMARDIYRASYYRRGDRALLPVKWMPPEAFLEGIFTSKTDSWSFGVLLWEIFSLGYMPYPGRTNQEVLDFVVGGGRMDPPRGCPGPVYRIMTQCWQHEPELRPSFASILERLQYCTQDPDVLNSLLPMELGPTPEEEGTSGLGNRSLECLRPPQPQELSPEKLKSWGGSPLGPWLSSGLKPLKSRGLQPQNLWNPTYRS
Test [11] has the same target. The following applies: at 1 µM.
Test [12] has as its target Tyrosine-protein kinase Lyn (Homo sapiens) (UniProt P07948). The following applies: at 0.1 µM.
Test [13] shares this target. To be noted: at 1 µM.
Test [14] shares this target. The following applies: at 0.1 µM. This is another data set of the same source.
For test [15] the target is unchanged. The following applies: at 1 µM. This is another data set of the same source.
The target in test [16] is T1, Tyrosine-protein kinase Mer (Homo sapiens) (UniProt Q12866).
T1 sequence (whole entry): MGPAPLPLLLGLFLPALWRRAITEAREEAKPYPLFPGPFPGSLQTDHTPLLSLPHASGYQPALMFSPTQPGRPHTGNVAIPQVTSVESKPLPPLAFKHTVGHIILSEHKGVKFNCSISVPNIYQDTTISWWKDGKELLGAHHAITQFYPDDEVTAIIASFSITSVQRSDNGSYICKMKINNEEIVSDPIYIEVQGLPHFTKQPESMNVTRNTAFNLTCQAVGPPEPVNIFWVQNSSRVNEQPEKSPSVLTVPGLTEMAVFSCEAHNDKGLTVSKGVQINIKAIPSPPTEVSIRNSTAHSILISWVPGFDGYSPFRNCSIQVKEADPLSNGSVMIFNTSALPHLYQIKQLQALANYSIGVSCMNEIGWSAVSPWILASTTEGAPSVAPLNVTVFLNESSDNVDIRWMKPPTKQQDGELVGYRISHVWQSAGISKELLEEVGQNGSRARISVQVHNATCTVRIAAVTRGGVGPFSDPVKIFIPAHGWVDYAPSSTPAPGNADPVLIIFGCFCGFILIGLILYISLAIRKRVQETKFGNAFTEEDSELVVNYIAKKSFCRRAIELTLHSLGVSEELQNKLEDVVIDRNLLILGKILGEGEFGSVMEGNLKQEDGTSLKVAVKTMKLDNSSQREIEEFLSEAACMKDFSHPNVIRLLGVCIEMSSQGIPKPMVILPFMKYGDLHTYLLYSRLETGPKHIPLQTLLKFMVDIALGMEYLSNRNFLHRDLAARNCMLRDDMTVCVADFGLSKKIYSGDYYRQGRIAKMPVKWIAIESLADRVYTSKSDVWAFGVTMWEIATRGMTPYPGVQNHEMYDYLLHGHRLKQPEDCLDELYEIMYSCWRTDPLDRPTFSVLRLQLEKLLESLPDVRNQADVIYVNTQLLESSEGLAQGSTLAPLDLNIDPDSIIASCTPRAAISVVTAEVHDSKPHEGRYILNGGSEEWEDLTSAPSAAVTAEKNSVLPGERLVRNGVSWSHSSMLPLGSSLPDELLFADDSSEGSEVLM
To be noted: at 0.1 µM.

For test [17], the target named is T1, Tyrosine-protein kinase Mer (Homo sapiens). The following applies: at 1 µM.
Test [18] has as its target Hepatocyte growth factor receptor (Homo sapiens) (UniProt P08581). To be noted: at 0.1 µM.
Test [19] has the same target. The following applies: at 1 µM.
Test [20] addresses T2, Muscle, skeletal receptor tyrosine-protein kinase (Homo sapiens) (UniProt O15146).
T2 sequence (whole entry): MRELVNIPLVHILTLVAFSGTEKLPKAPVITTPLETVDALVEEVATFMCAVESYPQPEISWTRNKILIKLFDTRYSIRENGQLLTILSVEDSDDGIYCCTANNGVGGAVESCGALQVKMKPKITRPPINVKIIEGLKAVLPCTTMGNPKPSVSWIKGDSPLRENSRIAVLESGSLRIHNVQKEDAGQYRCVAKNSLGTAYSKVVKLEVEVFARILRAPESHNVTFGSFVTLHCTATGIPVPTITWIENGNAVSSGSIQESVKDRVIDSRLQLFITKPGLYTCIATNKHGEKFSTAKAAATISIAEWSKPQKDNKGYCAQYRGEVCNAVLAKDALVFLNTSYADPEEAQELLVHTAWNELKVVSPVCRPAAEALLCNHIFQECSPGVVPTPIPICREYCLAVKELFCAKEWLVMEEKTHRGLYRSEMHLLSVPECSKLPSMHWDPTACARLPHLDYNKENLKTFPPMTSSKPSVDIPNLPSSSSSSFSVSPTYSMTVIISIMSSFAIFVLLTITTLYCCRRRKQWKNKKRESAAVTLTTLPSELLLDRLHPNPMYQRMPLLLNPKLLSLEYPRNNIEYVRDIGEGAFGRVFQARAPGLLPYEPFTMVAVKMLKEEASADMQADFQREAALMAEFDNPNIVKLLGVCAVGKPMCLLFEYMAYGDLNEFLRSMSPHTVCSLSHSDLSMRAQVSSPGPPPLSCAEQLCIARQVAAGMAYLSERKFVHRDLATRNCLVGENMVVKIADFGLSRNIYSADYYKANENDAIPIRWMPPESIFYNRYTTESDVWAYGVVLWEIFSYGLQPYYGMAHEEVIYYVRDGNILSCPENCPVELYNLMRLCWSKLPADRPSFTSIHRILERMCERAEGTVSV
To be noted: at 0.1 µM.

The structures appear in SMILES notation.

Hepatocyte growth factor receptor (Homo sapiens), sequence (P08581 whole entry): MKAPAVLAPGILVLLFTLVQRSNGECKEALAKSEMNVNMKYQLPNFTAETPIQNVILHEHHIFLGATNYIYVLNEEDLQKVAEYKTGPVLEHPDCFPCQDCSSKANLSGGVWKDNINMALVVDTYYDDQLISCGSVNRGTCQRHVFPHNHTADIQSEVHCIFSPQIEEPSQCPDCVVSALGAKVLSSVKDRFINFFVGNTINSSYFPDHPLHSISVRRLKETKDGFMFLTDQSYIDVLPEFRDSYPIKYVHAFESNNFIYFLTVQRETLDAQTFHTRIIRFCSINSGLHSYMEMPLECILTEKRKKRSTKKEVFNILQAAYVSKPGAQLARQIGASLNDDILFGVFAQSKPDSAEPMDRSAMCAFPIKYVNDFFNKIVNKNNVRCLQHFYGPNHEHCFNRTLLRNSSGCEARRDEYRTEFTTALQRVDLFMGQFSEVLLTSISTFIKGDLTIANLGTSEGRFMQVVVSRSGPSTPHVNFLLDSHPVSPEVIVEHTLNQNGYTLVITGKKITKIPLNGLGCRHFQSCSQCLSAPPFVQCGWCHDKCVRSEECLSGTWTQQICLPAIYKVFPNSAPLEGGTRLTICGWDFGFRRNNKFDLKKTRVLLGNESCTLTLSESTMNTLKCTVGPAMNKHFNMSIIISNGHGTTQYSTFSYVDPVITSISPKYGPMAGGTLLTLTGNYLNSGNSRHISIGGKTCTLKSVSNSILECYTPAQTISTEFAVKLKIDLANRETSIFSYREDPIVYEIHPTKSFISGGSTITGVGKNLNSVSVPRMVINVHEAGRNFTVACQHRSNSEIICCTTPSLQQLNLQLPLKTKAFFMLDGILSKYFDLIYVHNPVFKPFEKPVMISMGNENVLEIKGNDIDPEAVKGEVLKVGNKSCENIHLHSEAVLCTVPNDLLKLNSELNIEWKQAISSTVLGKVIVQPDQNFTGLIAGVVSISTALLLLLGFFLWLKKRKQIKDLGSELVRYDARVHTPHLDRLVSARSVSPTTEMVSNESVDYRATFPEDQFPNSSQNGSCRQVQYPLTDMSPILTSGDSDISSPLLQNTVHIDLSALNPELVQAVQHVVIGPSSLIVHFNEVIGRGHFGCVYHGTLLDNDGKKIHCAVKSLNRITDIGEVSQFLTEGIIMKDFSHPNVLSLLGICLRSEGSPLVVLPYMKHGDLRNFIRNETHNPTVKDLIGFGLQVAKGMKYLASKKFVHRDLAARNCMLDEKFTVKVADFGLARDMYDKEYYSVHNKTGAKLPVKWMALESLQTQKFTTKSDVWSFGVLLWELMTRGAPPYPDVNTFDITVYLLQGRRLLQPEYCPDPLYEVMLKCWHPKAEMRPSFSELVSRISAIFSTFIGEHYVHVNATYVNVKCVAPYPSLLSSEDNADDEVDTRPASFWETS
Mast/stem cell growth factor receptor Kit (Homo sapiens), sequence (P10721 whole entry): as the sequence (P10721 whole entry T670I) above, with I670T counted along it
Mast/stem cell growth factor receptor Kit (Homo sapiens), P10721 [D816V], sequence (P10721 whole entry D816V): as the sequence (P10721 whole entry T670I) above, with I670T, D816V counted along it
Mast/stem cell growth factor receptor Kit (Homo sapiens), P10721 [V560G], sequence (P10721 whole entry V560G): as the sequence (P10721 whole entry T670I) above, with V560G, I670T counted along it
Tyrosine-protein kinase Lyn (Homo sapiens), sequence (P07948 2-512 limits assumed): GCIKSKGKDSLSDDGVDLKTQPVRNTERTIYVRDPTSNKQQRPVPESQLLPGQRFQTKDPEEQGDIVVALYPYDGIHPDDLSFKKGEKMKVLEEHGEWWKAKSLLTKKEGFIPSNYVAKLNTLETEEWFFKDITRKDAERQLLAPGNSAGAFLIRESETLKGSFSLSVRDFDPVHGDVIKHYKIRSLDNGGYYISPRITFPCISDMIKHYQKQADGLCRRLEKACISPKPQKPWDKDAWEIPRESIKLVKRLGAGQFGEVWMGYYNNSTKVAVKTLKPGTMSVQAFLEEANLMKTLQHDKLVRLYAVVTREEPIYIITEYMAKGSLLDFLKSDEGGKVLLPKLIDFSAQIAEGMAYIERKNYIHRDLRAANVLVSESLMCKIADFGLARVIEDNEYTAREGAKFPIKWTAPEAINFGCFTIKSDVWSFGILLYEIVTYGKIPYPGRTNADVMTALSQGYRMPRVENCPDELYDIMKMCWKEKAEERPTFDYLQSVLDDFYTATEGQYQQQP

For `NC(=O)c1sc(-n2cnc3ccc(C(F)(F)F)cc32)cc1OCc1ccccc1Br`, the inhibition in test [1] was 5.18%; in [2], 5.27%; in [3], 5.73%; in test [4], 2.58%; in test [5], 3.8%; in test [6], -0.43%. Also, the inhibition is -0.61% in test [7]; -0.17% in [8]; 1.85% in test [9]; 3.16% in test [10]; 3.98% in [11]; 5.8% in test [12]. Besides, the inhibition stood at 6.03% in test [13]; 2.92% in test [14]; 3.3% in test [15]; 1.71% in test [16]; 1.36% in [17]; 3.13% in [18]. Moreover, the inhibition was -0.12% in test [19] and 4.43% in [20].
With `CCN1CCC(CC(=O)Nc2n[nH]c3nnc(-c4cccc(F)c4F)cc23)CC1`, the inhibition in test [1] turned out to be 0.38%; in [2], 0.53%; in test [3], 0.47%; in test [4] it was 0.27%; in [5], 1.83%; in test [6], 1.48%. The inhibition in test [7] was -0.83%; in test [8], 2.01%; in test [9], 6.17%; in test [10] it was 2.06%; in test [11], 1.45%; in test [12], 3.32%. Further, the inhibition in test [13] is 3.55%; in test [14] it was 2.16%; in test [15], 2.2%; in [16], -1.66%; in test [17] it was -0.36%; in test [18], 4.54%. Further, the inhibition was found to be 9.2% in [19] and 1.85% in test [20].
For the molecule `Cc1ccc(O)cc1Nc1ccnc2cc(-c3ccccn3)ccc12`, the inhibition in [1] was 43.1%; in test [2], 23.5%; in test [3], 73.7%; in test [4], 4.94%; in [5], 3.09%; in test [6], 3.25%. Moreover, the inhibition was found to be 41.2% in [7]; 33.6% in test [8]; 76.6% in [9]; 10.9% in test [10]; 49.7% in test [11]; 72.8% in test [12]. The inhibition in test [13] worked out at 94.3%; in test [14] it was 65.2%; in test [15], 91.9%; in test [16], 1.35%; in test [17] it was 4.24%; in [18] it was 11.7%. In addition, the values for the inhibition in [19] and in test [20] were 5.41% and 3.21%, respectively.
`CCOc1ccc2c(-c3ccnc(Nc4cccc(C(F)(F)F)c4)n3)cnn2n1`: the inhibition in test [1] is 17.8%; in [2] it was 0.23%; in [3] it was 2.91%; in [4], 1.24%; in test [5] it was 3.49%; in test [6] it was -1.27%. The inhibition in [7] worked out at 0.29%; in test [8], 2.98%; in [9], 7.3%; in test [10], 2.51%; in test [11] it was 1.96%; in test [12], 4.33%. The inhibition in test [13] was 4.33%; in [14], 3.97%; in test [15], 3.17%; in test [16], 0.97%; in test [17], 3.35%; in test [18], 3.01%. The figures for the inhibition in [19] and in [20] were 3.51% and 2.25%, respectively.
On to `COc1ccc2[nH]c3c4[nH]c5ccc(OC)cc5c4c4c(c3c2c1)C(=O)NC4=O`, for which the inhibition in test [1] is 79.9%; in test [2], 31.6%; in test [3], 75.4%; in test [4], 6.78%; in test [5] it was 44.2%; in [6], 3.53%. The inhibition came to 31.2% in test [7]; 4.72% in [8]; 21.1% in test [9]; 37.8% in [10]; 78.3% in test [11]; 10.8% in test [12]. The inhibition in test [13] stood at 35.3%; in [14] it was 7.67%; in test [15], 31.5%; in test [16], 10.7%; in test [17] it was 50.1%; in [18], 10.5%. The inhibition was 19.8% in [19] and 4.97% in [20].
Turning to `Fc1cccc(COc2ccc(Nc3ncnc4sc(-c5ccco5)cc34)cc2Cl)c1`, the inhibition in test [1] was 6.21%; in test [2], 3.37%; in [3] it was 6.34%; in test [4] it was 2.63%; in test [5] it was 3.7%; in [6], -0.3%. For the same molecule, the inhibition in test [7] was determined as 0.57%; in test [8] it was 3.21%; in test [9], 5.67%; in test [10] it was 3.44%; in test [11] it was 4.08%; in [12], 3.59%. The inhibition in [13] is 4.38%; in test [14] it was 2.97%; in test [15], 2.48%; in [16], 0.45%; in test [17] it was 3.51%; in test [18], 3.09%. Besides, the values for the inhibition in test [19] and in test [20] were 4.96% and 4.4%, respectively.
Regarding `COc1ccc(-c2cc(-c3c[nH]nc3-c3ccccn3)ccn2)cc1`, the inhibition was 9.66% in test [1]; 4.3% in test [2]; 11.7% in test [3]; 4.24% in [4]; 4.17% in test [5]; -1.03% in test [6]. In addition, the inhibition turned out to be 2.87% in test [7]; 2.68% in test [8]; 5.16% in test [9]; 5.4% in [10]; 5.89% in test [11]; 6.64% in [12]. For the same molecule, the inhibition was 15.2% in test [13]; 3.87% in test [14]; 11.2% in [15]; 1.3% in test [16]; 2.69% in [17]; 8.94% in test [18]. For the same molecule, the inhibition in [19] was 3.52%; in test [20], 3.4%.
On to `CCn1c(-c2nonc2N)nc2ccccc21`, for which the inhibition is 4.28% in test [1]; 1.78% in test [2]; -1.08% in test [3]; 2.82% in test [4]; 0.55% in [5]; 1.72% in test [6]. In addition, the inhibition was 1.6% in test [7]; 0.68% in test [8]; 3.03% in [9]; 5.66% in test [10]; 1.66% in test [11]; 3.33% in test [12]. Also, the inhibition in test [13] is 2.16%; in [14], 2.02%; in test [15], 0.98%; in test [16], -0.11%; in [17], 1.81%; in [18], 5.36%. The inhibition in [19] is 2.36%; in test [20], 3.36%.
